TRb-SRC2 inh: disrupts binding of human TR beta to SRC2. P10828. TRbeta-SRC2 peptide binding, fluorescence polarization; receptor liganded with 1 µM T3. Potency, µM (series often up to 106 µM), for the others: at the highest dose activity change, negative = inhibition, usual class: inhibitors. 280,000 compounds, 0.065% hits;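 also: plate controls were bound peptide for no effect and peptide without receptor for full effect; nearly all actives have a fitted effect of over 50% in size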
Target sequence (P10828 whole entry, looked up): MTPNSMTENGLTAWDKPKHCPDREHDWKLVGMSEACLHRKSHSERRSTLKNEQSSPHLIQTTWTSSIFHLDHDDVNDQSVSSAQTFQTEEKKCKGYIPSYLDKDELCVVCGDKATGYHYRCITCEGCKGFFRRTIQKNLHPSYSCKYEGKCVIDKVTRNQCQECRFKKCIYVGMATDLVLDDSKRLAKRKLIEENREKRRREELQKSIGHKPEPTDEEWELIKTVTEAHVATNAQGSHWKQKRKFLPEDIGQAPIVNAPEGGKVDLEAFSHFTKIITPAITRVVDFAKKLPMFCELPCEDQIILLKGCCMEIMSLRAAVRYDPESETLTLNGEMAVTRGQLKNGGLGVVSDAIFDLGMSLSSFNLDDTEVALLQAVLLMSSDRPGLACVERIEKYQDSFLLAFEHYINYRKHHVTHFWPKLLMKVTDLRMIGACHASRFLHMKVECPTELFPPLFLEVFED
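Quantitative HTS by FP: 0.6 uM TRb LBD, 20 nM labeled SRC2 20-mer, 1 uM T3, 5% DMSO; 5 hr ambient incubation; % activity per concentration and potencies from concentration series.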
VDR inh: vitamin D3 receptor (human) inhibition; P11473; VDR-SRC2-3 peptide fluorescence polarization, 2 h; Potency, µM, for the others: max response, negative = inhibition, hits mostly inhibitors; 400,000 compounds, 0.93% hits; AID 504847
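Fluorescence polarization assay measuring small-molecule disruption of VDR binding to the coregulator peptide SRC2-3. Compounds were pin-transferred (23 nl) into the reagent mix and incubated 2 h at room temperature before reading.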
TR SRC2 fluor cs: alters Texas Red total fluorescence, flagging assay interference. Potency, µM (top dose mostly 106 µM), for inactives: at the top dose fluorescence change, negative = quenching. AID 1479. 280,000 compounds, 0.29% hits. TRb/SRC2 Texas Red total fluorescence interference; active = well fitted curve in either direction with a large enough effect; inconclusive = small, poorly fitted or top-dose-only effect
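Flags fluorescent or light-absorbing compounds by total fluorescence, S + 2P, at 555 nm excitation and 632 nm emission. Mixture: 20 nM Texas Red SRC2 peptide, 0.6 uM human TRb LBD, 1 uM T3, 5% DMSO; compound exposure 5 h at ambient temperature.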
RGS12 GoLoco inh: inhibitors of human Gai1-RGS12 GoLoco interaction (red fluorophore); Gai1:RGS12 GoLoco peptide FP, rhodamine, 10 min; Potency, µM (highest dose often 61.6 µM), for the others: at the top dose activity, negative = inhibition, actives largely listed as inhibitors; 230,000 compounds, 0.44% hits; AID 880; active = well fitted inhibition curve with a large enough effect, not every such curve was filed as active; inactive = no such curve, though single readings can be large or run the other way; also: nearly all actives have a fitted effect of over 30% in size
GCN5L2 inh: GCN5L2 (KAT2A) acetyltransferase inhibition; Q92830; GCN5L2 HAT assay, ThioGlo1 CoA-SH fluorescence; Potency, µM (doses to about 58.9 µM), inactives show at the highest dose activity change, negative = inhibition, actives largely listed as inhibitors; 390,000 compounds, 0.21% hits
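Fluorescence readout, Ex340nm/Em540nm: ThioGlo1 (50uM final) reacts with free CoA thiol released as 20nM GCN5L2 acetylates H3(1-25) peptide (75uM) using acetyl-CoA (70uM). Compound and enzyme sat 15 min beforehand; 20 min room-temperature reaction.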
* = called active by the depositor; ? = inconclusive; . = not tested or not shown; ! = not active in a repeat; [ ] = dose if it differs, or a comment. Hits are enriched below; roughly 1.2% of the tested compounds scored in any of these assays. Unless noted, calls follow the shape of the dose curve; as a rule, active = well fitted curve in the direction sought with a large enough effect; inconclusive = small, poorly fitted or top-dose-only effect, or another doubt; inactive = no such curve, though single readings can be large; an effect the other way counts as inactive or inconclusive. Unless noted, % is scaled to controls: 0 for no effect and ±100 for the full control effect; potency is read from the fitted curve at half-maximal effect.

SMILES	TRb-SRC2 inh	VDR inh	TR SRC2 fluor cs	RGS12 GoLoco inh	GCN5L2 inh
COc1ccc2nc(-c3ccco3)c(-c3ccco3)nc2c1	3%	?	?	10%	-18%
Cc1ccc2nc(-c3ccc(NC(=O)COc4c(C)ccc(C)c4C)cc3)sc2c1	1%	-2%	0%	.	10%
O=C(O)c1cc(O)c2c(c1)[C@H]([C@H]1c3cc(C(=O)O)cc(O)c3C(=O)c3c(O[C@@H]4OC(CO)C(O)C(O)C4O)cccc31)c1cccc(O[C@@H]3OC(CO)C(O)C(O)C3O)c1C2=O (some centres not stated)	?	40µM*	22µM*[quencher]	7.9µM*	1.8µM*
CCOCCOCCOCC	4%[201 µM]	.	1%[201 µM]	.	.
CC1=NOC(=O)/C1=C/c1ccc(O)c(Br)c1	.	?	.	.	26%
CCN(C(=O)CSc1nnc(-c2cc3occc3n2C)n1-c1ccccc1C)c1ccccc1	-21%	13%	79µM*[quencher]	.	1%
Cc1ccc(CN2CCN(C(=O)C3CCCO3)CC2)cc1 (configuration not stated)	-13%	-3%	-3%	-1%	-17%
CS(=O)(=O)c1ccc(Cn2c3c(c4cc(F)cc(F)c42)CCC[C@H]3CC(=O)O)cc1	0%	25µM*	-2%	-3%	-16%
Cc1ccc(NC(=O)c2ccc(-c3ccccc3)s2)cc1	-3%	1%	-1%	.	-5%
COc1ccc(CCNc2nc(-c3ccc(NC(C)=O)cc3)cs2)cc1OC	-1%	-6%	-3%	6%	-14%
O=C(O)c1ccc(C(=O)Nc2ccc(F)cc2)cc1	.	-5%	.	.	-3%
CC(C)(N=C=O)c1cccc(C(C)(C)N=C=O)c1	0%[201 µM]	.	-6%[201 µM]	.	.
O=[N+]([O-])c1cccc(C=Nc2cccc3ccccc23)c1O	.	-4%	.	.	35µM*
Cc1cc(O)c(C(C)C)cc1N=Cc1ccc([N+](=O)[O-])cc1	.	50µM*	.	.	.
Cc1cc(C)c(Nc2cc(S(=O)(=O)O)c(N)c3c2C(=O)c2ccccc2C3=O)c(C)c1	45µM*	?	-24%	6%	?
Cc1ccc2oc3c(c(=O)c2c1)C(c1ccc(O)cc1)N(CCCN(C)C)C3=O (configuration not stated)	-18%	-1%	5.6e-05µM*[quencher]	.	5%
Cc1ccccc1NC(=O)c1nc(S(C)(=O)=O)ncc1Cl	.	40µM*	.	.	-1%
CC(=O)OCC1=C(C(=O)O)N2C(=O)C(NC(=O)c3ccc(COc4cccc(Cl)c4Cl)o3)C2SC1 (configuration not stated)	-9%	25µM*	-1%	2%	?
O=C(O)c1cccc(NC2=C(Cl)C(=O)c3ccccc3C2=O)c1	10%	?	-10%	14µM*	-6%
COc1ccc(C(=O)N/N=C/c2ccc(N3CCOCC3)o2)cc1OC	-3%	?	5%	-26%	-24%
Nc1ccc(/C=C/C(=O)c2ccco2)cc1	-5%	?	-8%	16%	0%
CCOC(=O)C(=Cc1ccccc1)C(=O)OCC	-4%	10µM*	-1%	.	1%
CC(C)(C)N1C(=O)[C@H]2[C@H]3[C@H](O)[C@H](O)C/C(=N/OC[C@@H](O)COCc4ccco4)[C@@H]3CC[C@@H]2C1=O	-1%[11.2 µM]	.	-1%[11.2 µM]	.	.
COc1ccc(-c2ccc(NS(=O)(=O)c3ccc(F)c(C(F)(F)F)c3)cc2)nn1	-4%	13%	224µM*[quencher]	.	-13%
CC(C)c1ccc(Nc2nc(Nc3ccc(Cl)cc3)nc(N3CCOCC3)n2)cc1	.	6%	.	.	.
SMILES	TRb-SRC2 inh	VDR inh	TR SRC2 fluor cs	RGS12 GoLoco inh	GCN5L2 inh
CC1(C)CC(OC(=O)CCCCCCCCC(=O)OC2CC(C)(C)NC(C)(C)C2)CC(C)(C)N1	-2%[201 µM]	.	-1%[201 µM]	.	.
O=[S+]([O-])([O-])c1ccc2c(c1)cc([S+](=O)([O-])[O-])c1nn(-c3ccc(/C=C/c4ccc(-n5nc6c([S+](=O)([O-])[O-])cc7cc([S+](=O)([O-])[O-])ccc7c6n5)cc4[S+](=O)([O-])[O-])c([S+](=O)([O-])[O-])c3)nc12	.	2%	.	.	.
O=C(CCN1CCC2CCC(C2)C1)c1ccccc1 (configuration not stated)	.	71µM*	.	.	.
Fc1cccc(C[n+]2csc3ccccc32)c1	-1%	32µM*	-3%	-13%	-18%
CCOC(=O)C(=CNc1cc(C)nn1-c1ccc(Cl)cc1)C(=O)OCC	-7%	-6%	0%	9%	2%
COc1ccc(C2CC(=O)N3CN(Cc4ccco4)CSC3=C2C#N)cc1 (configuration not stated)	1%	28µM*	1%	-20%	-3%
COc1ccccc1N1CCNC(C)C1=O (configuration not stated)	.	79µM*	.	.	-10%
N#CC1=C(S)N(c2ccccc2)C(c2ccc(-c3ccc(Cl)c(Cl)c3)o2)NC1=O (configuration not stated)	-2%	56µM*	-2%	91%	-25%

Screens from PubChem BioAssay.
